Screening data as filed in PubChem BioAssay.
A selection: hits, their analogues and other compounds. The true share with any hit is near 32%.
PostGolgi ctrl = growth inhibition of yeast control strain, primary screen, counter-screen for post-Golgi transport modulator project; 98,000 compounds, 5% hits; inhibition, % at 10 µM; AID 738, 2007; efflux-deficient yeast background strain, growth absorbance A615, 16 h
PostGolgi yeast = phenotypic screen on post-Golgi transport, primary screen; post-Golgi transport phenotypic cell assay; inhibition, % at 10 µM; 98,000 compounds, 0.9% hits; AID 739, 2007;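 note: yeast cells grown in 1536-well plates; yeast grown about 18 h at 30C before absorbance read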
CYP2C9 inh = blockers of cytochrome P450 2C9 activity – biochemical, luminescence, ADME assay, primary screen; AID 777, 2007; CYP2C9 Supersomes, luciferin-H conversion; 96,000 compounds, 20% hits; P11712; inhibition, % at 5 µM;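 active = blocking of liver enzyme CYP2C9 beyond about 50% at 5 µM, limit read from the data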
CYP2C19 act = human CYP2C19 activators, primary screen, biochemical, luminescence. Cytochrome P450 2C19 (Homo sapiens), P33261. recombinant CYP2C19, luciferin-H EGE luminescence; stronger effect = higher value; 0 = fully inhibited enzyme, 1 = untreated enzyme. activation factor at 5 µM. 96,000 tested, under 10 active. AID 1025, 2008;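 active = activation factor of at least 2 at 5 µM in the primary screen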;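 note: 0 = wells with 2.5 mM tranylcypromine and 1 = vehicle-only wells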
Target sequence (P33261 whole entry, looked up): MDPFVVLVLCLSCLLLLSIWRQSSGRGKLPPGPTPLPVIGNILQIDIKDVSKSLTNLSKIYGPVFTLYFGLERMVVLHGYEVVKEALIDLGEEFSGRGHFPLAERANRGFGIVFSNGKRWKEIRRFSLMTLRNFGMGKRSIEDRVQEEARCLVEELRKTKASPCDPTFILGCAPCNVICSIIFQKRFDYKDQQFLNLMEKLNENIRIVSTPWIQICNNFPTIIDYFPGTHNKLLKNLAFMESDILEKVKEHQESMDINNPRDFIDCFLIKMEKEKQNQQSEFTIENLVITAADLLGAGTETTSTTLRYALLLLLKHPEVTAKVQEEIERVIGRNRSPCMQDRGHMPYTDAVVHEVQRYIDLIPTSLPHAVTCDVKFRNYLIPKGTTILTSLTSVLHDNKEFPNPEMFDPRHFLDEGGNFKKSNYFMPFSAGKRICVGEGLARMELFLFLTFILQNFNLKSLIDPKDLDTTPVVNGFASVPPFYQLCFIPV
CYP2C9 act = human CYP2C9 activators, primary screen, biochemical, luminescence. Cytochrome P450 2C9 (Homo sapiens), P11712. recombinant CYP2C9, luciferin-H conversion; stronger effect = higher value; factor 1 = untreated enzyme, 0 = blocked. AID 1024, 2008. 96,000 compounds, 1.4% hits. activation factor at 5 µM;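 active = activation factor of 2 or more for CYP2C9 at a 5 µM dose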;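 note: 0 = sulfaphenazole-blocked wells and 1 = vehicle-only wells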
CYP2C19 inhib = blockers of cytochrome P450 2C19 activity – biochemical, luminescence, ADME assay, primary screen | AID 778, 2007 | P33261 | CYP2C19 Supersomes, luciferin-H EGE luminescence, 30 min | inhibition, % at 5 µM | 96,000 compounds, 21% hits;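 active = CYP2C19 inhibition above a set limit at 5 µM in the primary screen, cut at about 50% in these data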;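 note: plate controls were negative control wells for no effect and 2.5 mM tranylcypromine positive control for full effect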
* hit, by the source's call; x = no result shown. Cut-off read from the data, not from the text of the source, unless noted: active = inhibition above about 30%; inactive = the rest.

SMILES	PostGolgi ctrl	PostGolgi yeast	CYP2C9 inh	CYP2C19 act	CYP2C9 act	CYP2C19 inhib
CCOc1ccc(Nc2nc(NCCN3CCOCC3)nc(OC)n2)cc1	-9	4	7	1	0.9	0
Cc1cc(NC(=O)C2CCC2)n(-c2ccccn2)n1	2	-4	-195	0.6	3*	38
CCOc1ccc(C(=O)Nc2nncs2)cc1OCC	14	-3	-15	1.1	1.1	-10
COc1ccc(C(=O)Nc2ccc(S(=O)(=O)N3CCCCC3)cc2)cc1	11	4	5	1	0.9	-2
O=C1NCCN1CCNS(=O)(=O)c1ccc2ccccc2c1	1	-6	23	0.8	0.8	16
O=C(COc1ccc(Br)cc1Br)NC(=S)N1CCCc2ccccc21	0	6	77*	1.1	0.2	-9
Cc1ccc(C)c(NC(=O)CSc2nnc(-c3ccccc3)o2)c1	-7	-11	24	0.4	0.8	56*
COc1ccccc1CNC(=O)C1CCCN1S(=O)(=O)c1cccc2cccnc12 (stereo unspecified)	5	0	11	0.2	0.9	83*
O=C(O)C(Cc1ccccc1)n1cnnn1 (stereo unspecified)	3	3	2	1	1	-3
CCOC(=O)C(NC(C)=O)(Nc1cccc(F)c1)C(F)(F)F (stereo unspecified)	-5	8	15	0.5	0.8	47
Cn1c(=O)oc2cc(S(=O)(=O)N3CCC(C(=O)NCC4COc5ccccc5O4)CC3)ccc21 (stereo unspecified)	4	-6	-29	1.1	1.3	-15
O=C(Nc1cc(Cl)c(O)c(Cl)c1)C1CCCO1 (stereo unspecified)	0	-4	-9	1.1	1.1	-12
O=C(CN(C(=O)C1COc2ccccc2O1)c1ccccc1)NCC1CCCO1 (stereo unspecified)	-3	-2	8	0.5	0.9	51*
CCCCN(CC)C(=O)c1ccc(Cl)c(Cl)c1	8	1	1	0.2	1	84*
O=C(Nc1cccc(O)c1)c1noc2c1CCCCC2	6	-4	33	0.3	0.7	70*
CN(C(=O)C1CCCO1)c1nnc(-c2ccncc2)s1 (stereo unspecified)	2	-1	14	0	0.9	98*
CCOc1cccc(-c2nnc3sc(-c4cccs4)nn23)c1	x	x	58*	0.4	0.4	60*
CCOC(=O)C(C)Oc1nc(Oc2ccccc2)nc(N(C)C)n1 (stereo unspecified)	15	0	30	0.4	0.7	57*
O=C(O)C1C2C=CC(C2)C1C(=O)NCCCn1ccnc1 (stereo unspecified)	3	8	67*	0.1	0.3	88*
COc1ccc(C(C)=O)cc1COC(=O)c1ccc2c(c1)OCO2	-2	-1	30	0.9	0.7	11
CCC1Oc2ccc(C)cc2N(CC(=O)NCc2cc(OC)ccc2OC)C1=O (stereo unspecified)	14	-2	16	0.3	0.8	73*
CCOc1cc2[nH]c(=O)n(CCCCCC(=O)NCc3ccco3)c(=O)c2cc1OCC	0	-5	4	1	1	1
CCOc1cc(/C=N/n2cnnc2)ccc1OCC(=O)Nc1ccccc1OC	8	2	70*	0.5	0.3	54*
COc1cc(NS(=O)(=O)c2ccc(N/C=C(\C#N)c3nc4cc(Cl)ccc4o3)cc2)nc(OC)n1	1	-2	63*	1.1	0.4	-6
O=C(CSc1nnc(-c2ccccn2)n1Cc1ccco1)c1ccc(-c2ccccc2)cc1	26	2	28	1	0.7	0
SMILES	PostGolgi ctrl	PostGolgi yeast	CYP2C9 inh	CYP2C19 act	CYP2C9 act	CYP2C19 inhib
CC(C)(C)c1ccc(S(=O)(=O)NCCc2ccncc2)cc1	-5	-5	92*	0	0.1	100*
O=C(NCCN1C(=O)CCC1=O)c1ccncc1	4	18	30	0.9	0.7	9
O=C(c1ccccc1/S(=N/S(=O)(=O)c1ccccc1)N1CCOCC1)N1CCOCC1 (stereo unspecified)	10	7	-12	1.1	1.1	-5
O=C(CCCC(=O)Nc1cccnc1)Nc1cccnc1	5	3	x	x	x	x
CCCn1c(SCC(=O)c2cc(OC)ccc2OC)nnc1C(C)C	10	18	16	0.1	0.8	92*
CN(C)c1cc(O)c(C(=S)Nc2ccccc2)c(N(C)C)c1	7	10	5	0.2	0.9	79*
CCOc1cc(CNCCSc2nnnn2C)cc(Br)c1OCc1ccccc1F	2	-5	37	0.2	0.6	84*
CC(C)CCNC(=O)C12CN(Cc3ccccc3)CC1C(c1ccc([N+](=O)[O-])cc1)=NO2 (stereo unspecified)	17	-1	15	0.5	0.8	48
COc1ccc(Nc2sc(C(=O)c3ccc(Cl)cc3)c(N)c2C(=O)Nc2ccccc2OC)cc1	10	-10	76*	0.6	0.2	39
COC(=O)c1ccc(Oc2ccc(C(C)(C)C)cc2)c([N+](=O)[O-])c1	3	21	60*	0.6	0.4	38
O=C(C1CCCN1C(=O)c1cccs1)N1CCc2ccccc21 (stereo unspecified)	11	9	18	0.5	0.8	54*
Cc1cc(NC(=O)c2oc3ccccc3c2C)ccc1-n1cnnn1	34*	-8	77*	0.6	0.2	43
Cc1nn2c(N3CCN(C(=O)c4ccco4)CC3)cc(C(C)(C)C)nc2c1-c1ccccc1	91*	10	58*	0.9	0.4	9
COc1ccc2c(CC#N)c[nH]c2c1	16	4	-10	0.8	1.1	20
COc1ccc(-n2ncc(N(C)n3cccc3)c(Cl)c2=O)cc1	2	2	30	1	0.7	5
COc1cc(C(c2nnnn2C(C)(C)C)N2CCN(C)CC2)cc(OC)c1OC (stereo unspecified)	1	-1	-13	1	1.1	2
CCn1nc(C)c(/C=N\NC(=O)c2ccc3c(c2)OCO3)c1C	1	3	4	0.9	1	10
CCOc1ccc(-c2nnn(CC(=O)NCc3ccco3)n2)cc1	3	5	19	0.8	0.8	23
COc1ccc(OC)c(N/C(=N\c2nc(C)cc(C)n2)NC(=O)c2ccco2)c1	x	x	56*	0.8	0.4	18
COc1cc(C(=O)Nc2nnc(C)s2)cc(OC)c1OC	12	4	-18	1.2	1.2	-19
COCCCNC(CC(=O)Nc1ccc(OC)cc1OC)C(=O)O (stereo unspecified)	7	2	-25	1.2	1.3	-21
Cc1nn(C(C)C(=O)O)c2ccccc12 (stereo unspecified)	1	0	-7	1	1.1	5
